SMILES strings stand for the structures. This is part of a sample that, as a whole, favours compounds with a hit. Of some 79,000 tested, about 15% had one in any assay. Unmarked numbers belong to inactive results. The source made the active and inactive calls. Rule as the data show it: active = growth inhibition above about 70%; inactive = the rest.

The first test in a line: NCI Yeast Anticancer Drug Screen. Data for the CLN2oe strain (AID 163).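 Also: 0% = growth of vehicle-only control cultures.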 Particulars: S. cerevisiae CLN2oe strain, at 11.0 µM, hits give high values. An outline of the steps:
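Here, growth inhibition in a cell-cycle-altered yeast strain after compound exposure was quantified against vehicle control growth.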
Take `c1ccc2c(c1)ccn2CCc1c[nH]c2ccccc12`: the growth inhibition was 12%.

For `CC(C)OC(=O)NNc1c(Cl)cc(Cl)cc1Cl`, the growth inhibition is 14%.

For the compound `COc1ccc2nc3cccc([N+](=O)[O-])c3c(NCCNCCO)c2c1`, the growth inhibition was -5%.

As for `COc1ccc2c(c1)CCCC(Br)C2=O` (centres undefined), the growth inhibition is -9%.

Regarding `O=S(=O)(c1cccc(C(F)(F)F)c1)N1c2ccccc2-n2cccc2C1c1cccnc1` (centres undefined), the growth inhibition is 74% (active).

Regarding `CC1=CC(=C(c2ccc(N)c(C)c2)c2ccc(N)c(C)c2)C=CC1=N`, the growth inhibition was 41%.

Turning to `CC(/C=C/c1ccc([N+](=O)[O-])o1)=N/N1CC(CN2CCOCC2)OC1=O` (centres undefined), the growth inhibition is -2%.

Regarding `C=CC(C)(C)N1C(=O)C(C(C)=O)=C(O)C1Cc1c[nH]c2ccccc12` (centres undefined), the growth inhibition was -9%.

With `Cc1ccc([N+](=O)[O-])c2c(NCCC[N+](C)(C)[O-])c3ccccc3nc12`, the growth inhibition was -17%.

Take `COc1cc([C@@H]2c3cc4c(cc3[C@@H](NC(=O)NO)[C@H]3COC(=O)[C@H]23)OCO4)cc(OC)c1O`: the growth inhibition was -1%.

For `CC1(C)CC(=O)C(/C=N/c2nc(-c3ccc(Br)cc3)cs2)=C(O)C1`, the growth inhibition was 31%.

In the case of `CCOC(=O)/C(=C/c1cccc(Cl)c1)N(CC)CC`, the growth inhibition is 20%.

Take `CC(C)OC(=O)NNc1cccc(Cl)c1`: the growth inhibition is 17%.

`CCC(=O)C1=C(O)c2cc(OC)ccc2CC1C(=O)OC` (centres undefined): the growth inhibition is 2%.

For the compound `COc1cc(OC)c(CSCC(NC(=O)OCC2c3ccccc3-c3ccccc32)C(=O)O)c(OC)c1` (centres undefined), the growth inhibition was 68%.

With `CC(C)=CCC/C(C)=C/CN1C(=O)C=CC1=O`, the growth inhibition is 81% (active).

On to `O=C1CSC(c2ccccc2)N1c1ccc(-c2ccc(-n3c(-c4ccccc4)nc4ccccc4c3=O)cc2)cc1` (centres undefined), for which the growth inhibition was 6%.

`O=C(NCCNCCNC(=O)c1cc(-c2ccccc2)nc2ccccc12)c1cc(-c2ccccc2)nc2ccccc12`: the growth inhibition was -3%.

The test is the same for the next values; noted with them: S. cerevisiae CLN2oe strain, at 33.0 µM, hits give high values.
`c1ccc2c(c1)ccn2CCc1c[nH]c2ccccc12`: the growth inhibition was 48%.

With `CC(C)OC(=O)NNc1c(Cl)cc(Cl)cc1Cl`, the growth inhibition is 19%.

Consider `COc1ccc2nc3cccc([N+](=O)[O-])c3c(NCCNCCO)c2c1`, for which the growth inhibition is 32%.

As for `COc1ccc2c(c1)CCCC(Br)C2=O` (centres undefined), the growth inhibition was 45%.

For `O=S(=O)(c1cccc(C(F)(F)F)c1)N1c2ccccc2-n2cccc2C1c1cccnc1` (centres undefined), the growth inhibition was 94% (active).

In the case of `CC1=CC(=C(c2ccc(N)c(C)c2)c2ccc(N)c(C)c2)C=CC1=N`, the growth inhibition is 50%.

As for `CC(/C=C/c1ccc([N+](=O)[O-])o1)=N/N1CC(CN2CCOCC2)OC1=O` (centres undefined), the growth inhibition was 44%.

Turning to `C=CC(C)(C)N1C(=O)C(C(C)=O)=C(O)C1Cc1c[nH]c2ccccc12` (centres undefined), the growth inhibition was 16%.

As to `Cc1ccc([N+](=O)[O-])c2c(NCCC[N+](C)(C)[O-])c3ccccc3nc12`, the growth inhibition is -21%.

As to `COc1cc([C@@H]2c3cc4c(cc3[C@@H](NC(=O)NO)[C@H]3COC(=O)[C@H]23)OCO4)cc(OC)c1O`, the growth inhibition is -12%.

On to `CC1(C)CC(=O)C(/C=N/c2nc(-c3ccc(Br)cc3)cs2)=C(O)C1`, for which the growth inhibition was 93% (active).

For the compound `CCOC(=O)/C(=C/c1cccc(Cl)c1)N(CC)CC`, the growth inhibition is 45%.

As for `CC(C)OC(=O)NNc1cccc(Cl)c1`, the growth inhibition is 53%.

As to `CCC(=O)C1=C(O)c2cc(OC)ccc2CC1C(=O)OC` (centres undefined), the growth inhibition is 10%.

With `COc1cc(OC)c(CSCC(NC(=O)OCC2c3ccccc3-c3ccccc32)C(=O)O)c(OC)c1` (centres undefined), the growth inhibition is 99% (active).

In the case of `CC(C)=CCC/C(C)=C/CN1C(=O)C=CC1=O`, the growth inhibition was 99% (active).

For the compound `O=C1CSC(c2ccccc2)N1c1ccc(-c2ccc(-n3c(-c4ccccc4)nc4ccccc4c3=O)cc2)cc1` (centres undefined), the growth inhibition was 6%.

On to `O=C(NCCNCCNC(=O)c1cc(-c2ccccc2)nc2ccccc12)c1cc(-c2ccccc2)nc2ccccc12`, for which the growth inhibition was -5%.

The test is the same for the next values; noted with them: S. cerevisiae CLN2oe strain, at 100.0 µM, hits give high values.
With `c1ccc2c(c1)ccn2CCc1c[nH]c2ccccc12`, the growth inhibition is 95% (active).

In the case of `CC(C)OC(=O)NNc1c(Cl)cc(Cl)cc1Cl`, the growth inhibition was 18%.

Turning to `COc1ccc2nc3cccc([N+](=O)[O-])c3c(NCCNCCO)c2c1`, the growth inhibition is 90% (active).

For `COc1ccc2c(c1)CCCC(Br)C2=O` (centres undefined), the growth inhibition is 96% (active).

With `O=S(=O)(c1cccc(C(F)(F)F)c1)N1c2ccccc2-n2cccc2C1c1cccnc1` (centres undefined), the growth inhibition is 90% (active).

Consider `CC1=CC(=C(c2ccc(N)c(C)c2)c2ccc(N)c(C)c2)C=CC1=N`, for which the growth inhibition is 97% (active).

As to `CC(/C=C/c1ccc([N+](=O)[O-])o1)=N/N1CC(CN2CCOCC2)OC1=O` (centres undefined), the growth inhibition was 90% (active).

Regarding `C=CC(C)(C)N1C(=O)C(C(C)=O)=C(O)C1Cc1c[nH]c2ccccc12` (centres undefined), the growth inhibition was 83% (active).

For `Cc1ccc([N+](=O)[O-])c2c(NCCC[N+](C)(C)[O-])c3ccccc3nc12`, the growth inhibition was 10%.

On to `COc1cc([C@@H]2c3cc4c(cc3[C@@H](NC(=O)NO)[C@H]3COC(=O)[C@H]23)OCO4)cc(OC)c1O`, for which the growth inhibition was 0%.

On to `CC1(C)CC(=O)C(/C=N/c2nc(-c3ccc(Br)cc3)cs2)=C(O)C1`, for which the growth inhibition is 97% (active).

On to `CCOC(=O)/C(=C/c1cccc(Cl)c1)N(CC)CC`, for which the growth inhibition is 96% (active).

For the compound `CC(C)OC(=O)NNc1cccc(Cl)c1`, the growth inhibition is 84% (active).

With `CCC(=O)C1=C(O)c2cc(OC)ccc2CC1C(=O)OC` (centres undefined), the growth inhibition is 21%.

For `COc1cc(OC)c(CSCC(NC(=O)OCC2c3ccccc3-c3ccccc32)C(=O)O)c(OC)c1` (centres undefined), the growth inhibition was 98% (active).

As for `CC(C)=CCC/C(C)=C/CN1C(=O)C=CC1=O`, the growth inhibition is 99% (active).

For `O=C1CSC(c2ccccc2)N1c1ccc(-c2ccc(-n3c(-c4ccccc4)nc4ccccc4c3=O)cc2)cc1` (centres undefined), the growth inhibition was 10%.

For the compound `O=C(NCCNCCNC(=O)c1cc(-c2ccccc2)nc2ccccc12)c1cc(-c2ccccc2)nc2ccccc12`, the growth inhibition is 45%.
